Experiment [1] addresses Glucocorticoid receptor (Homo sapiens) (UniProt P04150). The experiment in a line: GR-GFP Redistribution (AID 450;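 active means compounds whose dose series gives a full or clear partial fitted curve of increased nuclear translocation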; further: potency means the concentration at half of the fitted maximal effect). The settings on record: U2OS GR-GFP nuclear translocation, laser cytometry, 2 h.
Experiment [2] has the same target. The experiment in a line: GR-EFC Redistribution (AID 451; calls by dose curve; further: potency means the concentration at half of the fitted maximal effect). The settings on record: CHO-K1 GR-EFC translocation, beta-gal luminescence, 2 h. In short, it runs like this:
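CHO-K1 cells stably expressing nuclear-localized β-gal enzyme acceptor and GR fused C-terminally to the enzyme donor fragment; ligand-driven nuclear translocation restores β-gal by complementation. Compounds titrated up to 46 uM final, 2 h at 37 °C; luminescence read.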

The nature of experiment [3]: Cell Viability - N2a (AID 540).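 Further: cells exposed to compound for 40 h at 37 °C; plate controls were DMSO alone for no effect and tamoxifen control for full effect; nearly all actives have a fitted effect of over 45% in size.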 The settings on record: N2a mouse neuroblastoma cell viability; at 92.2 µM (top of the series). In short, it runs like this:
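First, 1500 N2a cells per well incubate 5 hr at 37 °C; next, compounds are added and incubated 40 hr at 37 °C; finally CellTiter-Glo is added and luminescence read after 20 min, with AC50 derived by Hill modeling.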

Experiment [4] is described as follows: Cell Viability - Renal Proximal Tubule (AID 545).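 Further: cells exposed to compound for 40 hours; nearly all actives have a fitted effect of over 40% in size.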 The note with it: renal proximal tubule cells viability, primary cells of rat origin; at 91.7 µM (top of the series). The method in brief:
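Primary rat renal proximal tubule cells (1000/well) were treated with compounds for 40 hr at 37 °C in complete medium. Intracellular ATP was measured by CellTiter-Glo luminescence, and AC50 values came from Hill-equation fits of concentration-response data.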

In experiment [5] the target is 3',5'-cyclic-AMP phosphodiesterase 4B (Homo sapiens) (UniProt Q07343). The experiment in a line: qHTS Assay for Inhibitors of PDE-IV (AID 607; active means well fitted activation curve with a large enough effect in the main read-out, with a control signal flat, not every such curve was filed as active; further: % of control where 0% means no effect). The settings on record: HEK293 ACTOne CNG channel cells, membrane potential fluorescence; series mostly up to 22.9 µM. In short, it runs like this: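 HEK293 ACTOne cells with CNG channel (1000/well), endogenous PDE4; membrane potential dye, compounds up to 22.9 uM final. Fluorescence Ex 535/Em 590; RO 20-1724 (100 uM final) as reference.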
(In qHTS, concentration-response curves come from the screen itself.)

Experiment [6] is described as follows: Cellular Toxicity (caspase-3) HepG2 (AID 654).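 Further: cells exposed to compound for 16 hours before reading; 0% = DMSO alone and 100% = caspase signal from 100 µM tamoxifen.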 The note with it: HepG2 caspase-3 activation, luminescence, 0% = DMSO only, 100% = tamoxifen; series mostly up to 92.2 µM. The method in brief:
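qHTS, HepG2, 1500 cells/well, complete medium; cpd 16 h 37 °C; Caspase-Glo 3/7, 20 min RT; lum. Norm: DMSO vs 100 uM tamoxifen; AC50 Hill fit.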

Experiment [7] in a line: Cellular Toxicity (caspase-3) Jurkat (AID 655).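 Further: cells exposed to compound for 16 h at 37 °C before reading.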 The note with it: Jurkat caspase-3 activation, luminescence; series mostly up to 92.2 µM. The method in brief: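 Jurkat cells (5000/well) in complete medium were treated with compounds for 16 hr at 37 °C, then Caspase-Glo 3/7 luminescence was read after 20 min at room temperature. Data normalized to DMSO (basal) and 100 uM tamoxifen (100%); AC50 from Hill fit.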

Experiment [8] can be described thus: Cellular Toxicity (caspase-3) HUV-EC-C (AID 656). The note with it: HUV-EC-C cells, caspase-3 activation (apoptosis), vehicle = 0, 100 µM tamoxifen = 100%; series mostly up to 92.2 µM. In short, it runs like this:
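HUV-EC-C endothelial cells, 1000/well, were pre-incubated 5 hr at 37°C, then exposed to compounds for 16 hr at 37°C. Caspase-Glo 3/7 luminescence was read after 20 min at room temperature. AC50 came from Hill fits, normalized to DMSO and 100 uM tamoxifen.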

Experiment [9] can be described thus: Cellular Toxicity (caspase-3) SHSY5Y (AID 657). The settings on record: SH-SY5Y caspase-3 activation; series mostly up to 91.7 µM. The method in brief: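 SH-SY5Y human neuroblastoma cells (1500/well) were treated with compounds for 16 h at 37 °C, then Caspase-Glo 3/7 luminescence was read after 1 h at room temperature. Data normalized to DMSO and 10 uM staurosporine; AC50 from Hill fits.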

Experiment [10] can be described thus: Cellular Toxicity (caspase-3) BJ (AID 658). The settings on record: BJ fibroblasts, luminescence; Potency: caspase-3 activation; series mostly up to 91.7 µM. The method in brief: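 Luminescent aminoluciferin-substrate cleavage reports caspase 3/7 activity in normal human BJ fibroblasts after 16 hr compound exposure at 37 °C. Normalized to DMSO (basal) and 10 uM staurosporine (100%); AC50 from Hill fit of concentration-response.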

Experiment [11] in a line: Cellular Toxicity (caspase-3) MRC-5 (AID 659). The note with it: MRC-5 cells, luminescence, normalized: DMSO 0%, 10 µM staurosporine 100%; series mostly up to 91.7 µM. In short, it runs like this:
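Luminescence from caspase-cleaved aminoluciferin substrate (Caspase-Glo 3/7, 1 hr RT) reports caspase 3/7 activity in MRC-5 lung fibroblasts after 16 hr compound exposure. Normalized to DMSO basal and 10 uM staurosporine as 100%; AC50 from Hill fits.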

Experiment [12] can be described thus: Cellular Toxicity (caspase-3) Mesangial (AID 660).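 Further: combined caspase 3 and 7 activity read by Caspase-Glo luminescence; cells exposed to compound for 16 h before the caspase read.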 The settings on record: mesangial cells, normalized: DMSO 0%, 100 µM tamoxifen 100%; series mostly up to 91.7 µM. The method in brief: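 Concentration-response qHTS: compound-induced rise in caspase 3/7 luminescence in human mesangial cells after 16 h, normalized to DMSO and 100 uM tamoxifen controls.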
A short description of experiment [13]: Cellular Toxicity (caspase-3) SK-N-SH (AID 661). The settings on record: SK-N-SH caspase-3 activation, qHTS; caspase-3 activation: at 91.7 µM (top of the series), DMSO as zero, staurosporine as full. In short, it runs like this: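 Caspase 3/7 activation is measured as a luminescence increase from aminoluciferin released by substrate cleavage in SK-N-SH cells after 16 hr compound treatment; values are AC50 from concentration-response curves.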

Experiment [14] is described as follows: Cellular Toxicity (caspase-3) H-4-II-E (AID 663).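 Further: cells exposed to compound for 16 hr before readout.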 The note with it: H-4-II-E rat hepatoma, scaled: DMSO 0%, 100 µM tamoxifen 100%; series mostly up to 92.2 µM. In short, it runs like this: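 Luminescence from caspase-cleaved aminoluciferin substrate, read 20 min after reagent addition, reports caspase 3/7 activation in rat H-4-II-E cells after 16 hr compound exposure. Normalized to DMSO (basal) and 100 uM tamoxifen (100%); AC50 from Hill fits.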

In experiment [15] the target is Mitogen-activated protein kinase 10 (Mus musculus) (UniProt Q61831). Nature of the experiment: JNK3 AlphaScreen Assay (AID 530; active means well fitted curve in either direction with a large enough effect, not every such curve was filed as active;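 further: kinase came from lysate of stimulated human HepG2 cells; on the % scale 0 is the no-effect control and ±100 the full control effect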). The settings on record: JNK3 lysate, c-Jun phosphorylation; series mostly up to 57.1 µM. The method in brief: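 JNK3 came from HepG2 lysates pre-activated with IL-1beta and TNF-alpha and phosphorylated biotinylated GST-cJun (1-79) at 10 uM ATP, pH 7.6, room temperature. Compounds were titrated. AlphaScreen signal used anti-phospho-cJun (Ser73) antibody.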

The nature of experiment [16]: Cell Viability - NIH 3T3 (AID 541).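 Further: cells exposed to compound for 40 hours; plate controls were DMSO alone for no effect and tamoxifen positive control for full effect; nearly all actives have a fitted effect of over 25% in size.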 The note with it: NIH 3T3 cell viability, qHTS; activity change, negative = cytotoxicity: at 92.2 µM (top of the series). In short, it runs like this:
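AC50 values reflect concentration-dependent loss of intracellular ATP in NIH 3T3 cells after 40 hr treatment in complete culture medium, quantified by luciferase-based luminescence.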

A short description of experiment [17]: Cell Viability - HUV-EC-C (AID 542).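 Further: cells exposed to compound for 40 hours; on the % scale 0 is the no-effect control and ±100 the full control effect; nearly all actives have a fitted effect of over 35% in size.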 The settings on record: HUV-EC-C endothelial cell viability, qHTS; series mostly up to 92.2 µM. In short, it runs like this: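 Decrease in cellular ATP, quantified by luciferase luminescence, reflects toxicity in normal human vascular endothelial HUV-EC-C cells given compound for 40 hr in complete culture medium. Values are AC50s from concentration-response curves.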

Experiment [18] is described as follows: Cell Viability - H-4-II-E (AID 543).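 Further: cells exposed to compound for 40 hours; on the % scale 0 is the no-effect control and ±100 the full control effect; nearly all actives have a fitted effect of over 35% in size.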 The settings on record: H-4-II-E rat hepatoma viability; series mostly up to 92.2 µM. The method in brief:
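Here, cytotoxicity is measured in the rat hepatoma line H-4-II-E as loss of intracellular ATP after 40 hr compound treatment, detected by luciferase luminescence.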

A short description of experiment [19]: Cell Viability - SH-SY5Y (AID 544).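 Further: cells exposed to compound for 40 hours; nearly all actives have a fitted effect of over 55% in size.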 The note with it: SH-SY5Y neuroblastoma cell viability; series mostly up to 92.2 µM. In short, it runs like this: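 Cytotoxicity is scored as a concentration-dependent fall in intracellular ATP in human SH-SY5Y cells treated 40 hr in complete culture medium. Potency is expressed as AC50 from a Hill equation fit.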
The nature of experiment [20]: Cell Viability - Mesenchymal (AID 546).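 Further: cells exposed to compound for 40 hours before reading.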 The settings on record: mesenchymal cells viability, qHTS; series mostly up to 91.7 µM. In short, it runs like this: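 Normal human renal glomerulus-derived kidney mesenchymal cells, 1000 per well in complete medium, were treated with compounds for 40 hr at 37 °C. Viability was read as intracellular ATP by CellTiter-Glo luminescence; AC50 values came from Hill-equation fits of qHTS concentration-response data.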

Structures are written as SMILES. A number with no mark means an inactive call. Results filed as inconclusive are left out. The source made the active and inactive calls. Unless noted, the call rests on the fitted dose curve; in most records, active means well fitted curve in the direction sought with a large enough effect; inconclusive means small, poorly fitted or top-dose-only effect, or another doubt; inactive means no such curve, though single readings can be large; an effect the other way counts as inactive or inconclusive.

Sequence of Glucocorticoid receptor (Homo sapiens) (P04150 whole entry, looked up): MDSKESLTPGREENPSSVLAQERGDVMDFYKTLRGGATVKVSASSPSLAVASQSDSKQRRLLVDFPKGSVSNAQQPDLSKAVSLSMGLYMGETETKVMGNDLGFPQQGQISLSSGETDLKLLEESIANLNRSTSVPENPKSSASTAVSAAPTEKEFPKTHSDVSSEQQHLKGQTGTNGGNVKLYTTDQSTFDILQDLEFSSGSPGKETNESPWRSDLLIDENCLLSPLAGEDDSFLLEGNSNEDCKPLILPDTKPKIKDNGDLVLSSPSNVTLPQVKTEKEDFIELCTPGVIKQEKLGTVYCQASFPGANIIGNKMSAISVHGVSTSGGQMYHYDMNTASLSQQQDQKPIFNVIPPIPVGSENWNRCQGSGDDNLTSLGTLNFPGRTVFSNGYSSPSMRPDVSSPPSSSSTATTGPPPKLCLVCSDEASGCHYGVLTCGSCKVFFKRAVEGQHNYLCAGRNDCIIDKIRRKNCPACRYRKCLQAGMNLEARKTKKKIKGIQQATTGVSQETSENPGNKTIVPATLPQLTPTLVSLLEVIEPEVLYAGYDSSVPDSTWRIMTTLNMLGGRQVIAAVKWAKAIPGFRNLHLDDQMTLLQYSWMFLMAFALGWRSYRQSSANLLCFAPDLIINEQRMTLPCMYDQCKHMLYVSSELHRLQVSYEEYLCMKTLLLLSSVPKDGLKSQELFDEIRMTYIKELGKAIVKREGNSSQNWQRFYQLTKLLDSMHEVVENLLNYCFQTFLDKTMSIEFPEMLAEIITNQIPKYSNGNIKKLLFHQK
Sequence of 3',5'-cyclic-AMP phosphodiesterase 4B (Homo sapiens) (Q07343 whole entry, looked up): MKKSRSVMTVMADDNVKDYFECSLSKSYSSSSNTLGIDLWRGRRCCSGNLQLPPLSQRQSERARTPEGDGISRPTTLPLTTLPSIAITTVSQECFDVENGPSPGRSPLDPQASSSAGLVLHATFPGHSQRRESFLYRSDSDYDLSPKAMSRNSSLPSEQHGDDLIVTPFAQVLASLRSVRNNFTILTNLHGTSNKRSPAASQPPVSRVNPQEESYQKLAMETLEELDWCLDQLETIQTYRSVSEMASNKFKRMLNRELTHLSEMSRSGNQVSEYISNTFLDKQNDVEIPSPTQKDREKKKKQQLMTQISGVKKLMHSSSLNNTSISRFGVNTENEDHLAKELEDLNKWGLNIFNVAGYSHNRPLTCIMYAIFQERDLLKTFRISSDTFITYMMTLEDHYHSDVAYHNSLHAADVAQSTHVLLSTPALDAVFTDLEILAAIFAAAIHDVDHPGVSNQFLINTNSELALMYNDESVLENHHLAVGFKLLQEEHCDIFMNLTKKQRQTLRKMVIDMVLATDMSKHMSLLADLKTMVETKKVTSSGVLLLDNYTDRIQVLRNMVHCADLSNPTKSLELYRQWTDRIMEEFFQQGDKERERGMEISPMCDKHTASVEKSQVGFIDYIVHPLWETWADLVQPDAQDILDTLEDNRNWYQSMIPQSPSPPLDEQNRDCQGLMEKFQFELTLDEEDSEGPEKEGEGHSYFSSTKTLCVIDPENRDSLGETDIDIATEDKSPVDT

On to `Nc1ccc(N=Nc2ccccc2)c(N)n1`, for which the Potency in experiment [1] and in experiment [2] was over 20.6 µM each time. The activity change, negative = cytotoxicity in experiment [3] was -30.4%; in [4] it was -20%. For the same molecule, the result in experiment [5], in experiment [6], in [8], in [11], in experiment [12] and in experiment [14] was inactive. For the same molecule, the Potency result in experiment [7], in experiment [9], in experiment [10] and in [13] was “inactive” each time.

As to `COc1cc(S(C)=O)ccc1-c1nc2ncccc2[nH]1` (stereo not drawn), the Potency in [1] and in experiment [2] was over 20.6 µM each time. Besides, in [5], the call was inactive.

`COC(=O)c1ccccc1O`: the outcome in [15], in experiment [20], in experiment [6], in experiment [8], in [11] and in experiment [12] was inactive. Further, in [14], the outcome was inactive. Also, the activity change, negative = cytotoxicity is 0.567% in experiment [3], 6.05% in [16] and -0.7% in experiment [4]. The Potency result in [17], in experiment [18], in experiment [19], in experiment [7], in [9] and in [10] was “inactive” in each case. Also, the Potency entry in experiment [13] was “inactive”.

As for `Cc1ccc(S(=O)(=O)O)cc1C`, the molecule was called inactive in experiment [15], in experiment [20], in experiment [6], in experiment [8], in experiment [11] and in experiment [12]. For the same molecule, in experiment [14], the molecule was called inactive. The activity change, negative = cytotoxicity was -7.07% in experiment [3] and -15.2% in experiment [4]. Further, the Potency entry in experiment [17], in experiment [18], in [19], in experiment [7], in experiment [9] and in experiment [10] was “inactive” in each case. The Potency entry in experiment [13] was “inactive”.

Consider `C[C@H](CCC(=O)O)[C@H]1CC[C@H]2[C@@H]3CC[C@@H]4C[C@H](O)CC[C@]4(C)[C@H]3C[C@H](O)[C@]12C`, for which the call in experiment [15], in [20], in experiment [6], in experiment [8], in [11] and in experiment [12] was inactive. The outcome in experiment [14] was inactive. The activity change, negative = cytotoxicity in experiment [3] was -18.5%; in experiment [16], -91.1% (active); in experiment [4], -13.4%. The Potency result in experiment [17], in [18], in [19], in experiment [7], in experiment [9] and in [10] was “inactive” throughout. Further, in experiment [13], the Potency result was “inactive”.

Consider `Nc1ncnc2c1ncn2[C@H]1CC[C@@H](CO)O1`, for which the molecule was classed as inactive in experiment [15], in [20], in [6], in [8], in experiment [11] and in experiment [12]. Besides, the molecule was classed as inactive in [14]. The activity change, negative = cytotoxicity in experiment [3] was 6.32%; in experiment [16], 7.1%; in experiment [4], 2.7%. Besides, the Potency entry in experiment [17], in [18], in experiment [19], in experiment [9], in [10] and in experiment [13] was “inactive” in each case.

The values above are taken from PubChem BioAssay (NCATS).
